# Assay outcomes: PubChem, National Center for Advancing Translational Sciences (NCATS)
# HP1b chromo inh = HP1-beta chromodomain-methylated histone interaction inhibition. P83916. AlphaScreen HP1-beta / biotin-H3K9me3 peptide binding. Potency, µM (top dose mostly 114 µM), for the others: at the top dose activity change, negative = inhibition, most hits filed as inhibitors. 0.56% of 390,000 active; further: potency means the concentration at half of the fitted maximal effect; nearly all actives have a fitted effect of over 70% in size
#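 Compound inhibition of the preformed complex between 50 nM HP1-beta and 50 nM biotinylated H3K9me3 peptide was read by AlphaScreen. Buffer was PBS pH 7.4 with 0.01% Tween-20. Incubations ran 30 min at room temperature, with 10 ug/mL donor/acceptor beads.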
# BAZ2B block = blocks human BAZ2B; Q9UIF8; AlphaScreen BAZ2B-H3K14Ac peptide displacement; Potency, µM (series often up to 114 µM), for the others: at the highest dose activity change, negative = inhibition, actives largely listed as inhibitors; 4.4% of 360,000 active; AID 504333; further: potency means the concentration at half of the fitted maximal effect; on the % scale 0 is the no-effect control and ±100 the full control effect; nearly all actives have a fitted effect of over 60% in size
#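 Multi-concentration screen (max 110 uM) measuring displacement of acetylated histone H3 peptide from BAZ2B by AlphaScreen, using 50 nM protein, 50 nM peptide and 10 ug/mL streptavidin donor plus Ni-chelate acceptor beads.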
# JMJD2A Tudor = inhibitors of human JMJD2A Tudor domain; O75164; AlphaScreen JMJD2A-Tudor / H3K4me3 peptide binding; Potency, µM (doses to about 114 µM), for the others: top-dose activity change, negative = inhibition, hits mostly inhibitors; 4.4% of 390,000 active; AID 504339; further: potency means the concentration at half of the fitted maximal effect; on the % scale 0 is the no-effect control and ±100 the full control effect; nearly all actives have a fitted effect of over 50% in size
# PI5P4K alpha inh = inhibitors of human PI5P4K alpha; P48426; PI5P4Kalpha enzyme, ADP-Glo luminescence, 60 min; active compounds read low; max response, %; 1.2% of 330,000 active; AID 652105; active means max response of -50% or lower; inconclusive means between -30% and -50%; inactive means -30% or higher; further: value at the top dose of about 77 µM; on the % scale 0 is the no-effect control and ±100 the full control effect
#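 qHTS, 1536-well: enzyme/substrate mix, compound by pin tool, 5 microM ATP final; RT 60 min; ADP-Glo reagents 1 (45 min) then 2 (30 min); luminescence.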
# G9a inh = blocks human histone lysine methyltransferase G9a. Q96KQ7. Potency, µM (series often up to 102 µM), inactives show top-dose activity, negative = inhibition, most hits filed as inhibitors. G9a H3K9 monomethylation, AlphaScreen, 2 h. 8.8% of 350,000 active; further: potency means the concentration at half of the fitted maximal effect; on the % scale 0 is the no-effect control and ±100 the full control effect; nearly all actives have a fitted effect of over 75% in size
#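 AlphaScreen detection with an anti-monomethyl H3K9 antibody quantified product after a 2 h room-temperature reaction containing 500 nM biotinylated H3K9 peptide, 20 µM SAM and 20 nM enzyme, which had been preincubated 15 min with compound.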
# L3MBTL1 block = L3MBTL1 (human) inhibition. Q9Y468. AlphaScreen L3MBTL1–H3K9me1 peptide binding. Potency, µM (titrated, usually from 57.1 µM), for inactives: at the top dose activity, negative = inhibition, usual class: inhibitors. 0.66% of 230,000 active. AID 485360; further: potency means the concentration at half of the fitted maximal effect; on the % scale 0 is the no-effect control and ±100 the full control effect; nearly all actives have a fitted effect of over 60% in size
# Target sequence (Q9Y468 whole entry, looked up): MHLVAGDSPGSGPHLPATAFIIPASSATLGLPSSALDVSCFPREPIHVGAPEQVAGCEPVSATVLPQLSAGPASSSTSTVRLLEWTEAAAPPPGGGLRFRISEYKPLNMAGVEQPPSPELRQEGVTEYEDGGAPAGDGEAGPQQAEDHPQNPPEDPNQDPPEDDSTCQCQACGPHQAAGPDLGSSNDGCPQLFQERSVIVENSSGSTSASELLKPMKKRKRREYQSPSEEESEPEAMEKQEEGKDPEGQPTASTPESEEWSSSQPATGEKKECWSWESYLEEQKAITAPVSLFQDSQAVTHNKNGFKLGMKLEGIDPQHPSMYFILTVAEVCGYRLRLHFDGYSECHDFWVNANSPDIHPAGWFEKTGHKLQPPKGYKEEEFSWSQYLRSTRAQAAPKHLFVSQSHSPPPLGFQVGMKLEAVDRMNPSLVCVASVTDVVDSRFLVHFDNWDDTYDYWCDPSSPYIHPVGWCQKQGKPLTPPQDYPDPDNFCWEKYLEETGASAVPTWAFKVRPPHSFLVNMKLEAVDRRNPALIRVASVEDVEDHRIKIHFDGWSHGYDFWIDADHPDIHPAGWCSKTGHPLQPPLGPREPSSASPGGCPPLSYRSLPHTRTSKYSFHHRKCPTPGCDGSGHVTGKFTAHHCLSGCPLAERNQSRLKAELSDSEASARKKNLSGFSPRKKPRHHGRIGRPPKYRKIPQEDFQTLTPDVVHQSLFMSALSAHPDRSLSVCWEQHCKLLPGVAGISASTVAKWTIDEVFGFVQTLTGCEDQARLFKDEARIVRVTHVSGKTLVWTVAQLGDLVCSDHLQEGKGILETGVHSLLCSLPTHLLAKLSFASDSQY
#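 Read-out is AlphaScreen signal from streptavidin donor and nickel chelate acceptor beads (10 ug/mL final each) bridging L3MBTL1 (50 nM) and biotinylated K9-monomethylated H3(1-15) peptide (75 nM), after 30 min compound exposure at room temperature.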
# Starred values were filed as active, the others as inactive; ? = inconclusive; . = no result shown; ! = not confirmed by another sample; [ ] = dose if it differs, or a comment. The list is not random: actives were taken first. Their share in the collection is about 11%. Unless noted, the call rests on the fitted dose curve; in most records, active means well fitted inhibition curve with a large enough effect; inconclusive means small, poorly fitted or top-dose-only effect; inactive means no such curve, though single readings can be large or run the other way.
SMILES,HP1b chromo inh,BAZ2B block,JMJD2A Tudor,PI5P4K alpha inh,G9a inh,L3MBTL1 block
CC(=O)c1ccc(Nc2ccc3cc(S(=O)(=O)N4CCCC4)ccc3n2)cc1,35%,2%,-25%,.,?,.
Cc1ccc(S(=O)(=O)N2CCN(C3CCN(Cc4ccccc4)CC3)CC2)cc1,25%,.,2%,.,4%[59 µM],-1%
S=C(Nc1ccccc1)Nc1nccs1,-8%,-14%,?,-10,27µM*!,-9%
CC#CCOC(=O)C1=CCCN(C)C1,.,.,.,.,15%[59 µM],.
C#CCOCCOCCOCCNc1nc(N2CCN(C(=O)[C@H](CCC(=O)O)n3cc(C(N)Cc4ccc(O)cc4)nn3)CC2)nc(N2CCN(C(=O)[C@H](Cc3ccc(O)cc3)n3cc(C(N)[C@H](C)CC)nn3)CC2)n1 (stereo not given in full),.,50µM*,.,.,-26%[12.7 µM],.
COc1ccccc1C(=O)N1CCN(C2CCN(Cc3ccccc3)CC2)CC1,?,56µM*,7.9µM*,-1,10µM*,.
Cc1ccc(OCCN2CCN(C)CC2)c([N+](=O)[O-])c1,-45%,50µM*,3.5µM*,4,2.5µM*,2%
Cc1cccc(C(=O)NC(=S)Nc2ccc(N3CCOCC3)cc2)c1,?,32µM*,?,0,7.9µM*,-22%
COc1cc2nc(Nc3ccc(C)c(C)c3)nc(N)c2cc1OC,7%,?,?,?,-8%,.
Fc1ccc(NC(=S)Nc2nccs2)cc1,-28%,-14%,-21%,0,?,-10%
Cc1csc(SCC(=O)c2ccc(S(=O)(=O)N3CCOCC3)cc2)n1,-10%,-7%,56µM*,-12,28µM*,-10%
COc1ccc(N2CCN(c3csc4ccccc4c3=O)CC2)cc1,-5%[57 µM],40µM*,40µM*,.,?,.
CCS(=O)(=O)c1ncc(Cl)c(C(=O)Nc2ccc(C)cc2)n1,25%,?,-8%,6,.,16%
CC(C)(C)c1n[nH]c(=S)n(/N=C/c2cccs2)c1=O,40%,-3%,-8%,-2,-11%[59 µM],9%
CC(=O)Nc1sc(N/N=C\c2ccc(O)cc2)nc1-c1cccs1,?,?,40µM*,-25,32µM*,-4%
CCSc1ncc(Cl)c(C(=O)Nc2ccc(S(=O)(=O)N3CCCCC3CC)cc2)n1 (stereo not given),18%,-19%,-20%,.,-28%[59 µM],.
Cc1ccnc(NC(=O)CCS(=O)(=O)c2ccccc2)c1,-17%,-36%,-16%,-8,79µM*,.
O=C(O)CCn1c(-c2ccccc2)cc2c1CCCC2=O,29%,-2%,-18%,?,50µM*,-43%
CCNc1ncc2nc(-c3ccccc3)c(=O)n(Cc3ccc(F)cc3)c2n1,.,.,.,.,20%[12.7 µM],.
COc1ccc(C(=O)N2CCC[C@@]3(CCN(c4ccccc4)C3)C2)cc1,.,.,.,.,-9%[12.7 µM],.
COC(=O)c1ccccc1NC(=O)COC(=O)c1ccco1,6%,50µM*,?,-28,9%,?
O=C(NN=Cc1ccccc1Cl)c1ccccc1,.,.,.,-12,.,.
CS(=O)(=O)N1CCN(c2ccc([N+](=O)[O-])c(NCCN3CCOCC3)c2)CC1,2%,8%,-14%,8,3%[59 µM],0%
O=C1c2cccc3c([N+](=O)[O-])ccc(c23)C(=O)N1c1ccccn1,-30%,?,1%[11.4 µM],-11,71µM*,-26%
Cc1cc2oc(=O)cc(CN3CCN(Cc4ccccc4)CC3)c2cc1Cl,12%,-31%,-8%[11.4 µM],0,-20%[59 µM],-3%
SMILES,HP1b chromo inh,BAZ2B block,JMJD2A Tudor,PI5P4K alpha inh,G9a inh,L3MBTL1 block
NC(=O)COC(=O)c1ccc2c(c1)S(=O)(=O)c1ccccc1C2=O,7%,3%,-8%,-6,-17%,.
COc1ccccc1C(=O)Nc1nc(-c2cccs2)c(NC(C)=O)s1,24%,-8%,-5%,-5,?,.
O=C1OC(c2ccccc2)/C(=C(/O)c2ccccc2)C1=O (stereo not given),0%,0%,35µM*,-9,-8%[12.7 µM],.
CCN(CC)c1nc(N)c2c(N)nc(OC)cc2c1C#N,10%,.,-19%,-6,.,.
O=C1Cc2ccccc2C(=O)N1c1cccc(Cl)c1,27%,-28%,-25%,?,40µM*,.
Cc1cccc(NC(=O)c2cc(-c3ccc4c(c3)OCCO4)on2)c1,100%,26%,-7%,.,42%[59 µM],.
COC(=O)/C(=C\C=C\c1ccccc1)NC(=O)c1ccccc1,-3%,-4%,25µM*,-54*,-15%,16%
O=S(=O)(c1ccccc1)c1nc(-c2ccccc2Cl)oc1N1CCCCCC1,-1%,-35%,-29%,.,?,.
CCOC(=O)c1c(CN2CCOCC2)n(C)c2cc(Br)c(O)c(CN(C)C)c12,-6%,?,-15%,-12,11µM*,8%
CCN(CC)C(=O)C1CCCN(Cc2ccc(OC)c(C)c2C)C1 (stereo not given),?,71µM*,1.6µM*,-2,?,-10%
N#Cc1ccccc1NC(=O)CN1C(=O)NC(Cc2c[nH]c3ccccc23)C1=O (stereo not given),25%,-3%,-10%,-8,10µM*,3%
COc1ccc(C(=O)N2CCC(C(=O)N3CCN(Cc4ccccc4)CC3)CC2)cc1,9%,-11%,-12%,-7,34%,.
Cc1cccc(C)c1NC(=O)CNC(=O)c1cccnc1,51%,-14%,-4%,3,79µM*,.
COc1ccc(S(=O)(=O)NCC(c2ccco2)N2CCOCC2)cc1OC (stereo not given),10%,-4%,2%,.,13µM*,.
CC(C)(C)C1CCc2c(sc3nc(SCC(=O)O)nc(N)c23)C1 (stereo not given),14%,-13%,-12%,0,28µM*,5%
Cn1nc(-c2ccc(OCC(=O)Nc3ccc(Cl)cc3)cc2)c2ccccc2c1=O,7%,?,?,.,?,.
Cc1cccc(Nc2nnc(SCC(=O)c3ccc(O)cc3O)s2)c1,38%,-5%,-27%,-15,45µM*,.
CCN(CC)c1ccc(NC(=O)c2ccccc2Br)cc1S(=O)(=O)Nc1ccccc1OC,6.3µM*,?,18µM*,?,1.3µM*,-13%
Cc1cc(CN2CCCC(C(=O)Nc3cccc(-n4cccn4)c3)C2)cc(C)c1O (stereo not given),14%,-10%,-24%,-6,?,.
CC(C)=NNC1=NC(C)(C)Cc2ccccc21,25%,-15%,-6%,4,.,-8%
COc1ccc(CCNC(=O)c2ccc3c(c2)N(Cc2cccc(C)c2)C(=O)c2ccccc2S3(=O)=O)cc1OC,17%,?,-24%,.,-43%[59 µM],.
COc1ccc(Cl)cc1NC(=O)c1ccc(CN2C(=O)CCn3nc(C)cc32)cc1,3%,-11%,-11%,.,-26%[59 µM],.
CCOC(=O)C(=CNNc1ccccc1)C(=O)OCC,-35%,?,79µM*,0,2µM*,0%
O=C(Cn1c(=O)n(Cc2ccc(F)cc2)c(=O)c2sc3ccccc3c21)NCc1ccccc1,19%,-20%,-19%,.,-1%[59 µM],.
